# “And” between values parts separate entries of the source, which are not always exact repeats. Equal entries are not always repeated. A structure can be active in one record and inactive in another. The source made the active and inactive calls. How the source made its calls: active means hit-call score of the fitted dose curve at least 0.9, where 1 is the maximum; inactive means score below 0.9.
# Test: APR_HepG2_P-H2AX_72hr: Apredica 72-hour HepG2 Assay for H2AX Phosphorylation (AID 2282916);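 further: phospho-histone H2A.x immunostain intensity per cell marking DNA damage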
# Details: imaging, actives raise or lower the signal
# Procedure, shortened: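 HepG2; cpd 0.39–200 uM ×10 conc, duplicates; 0.5% DMSO; 72 hr. Fix 3.7% formaldehyde 30 min RT, 0.5% Triton X-100 10 min. Anti-phospho-H2A.x 1:200 + Hoechst 2 ug/mL, 60 min RT; ArrayScan imaging.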
Structure (SMILES),outcome,AC50
OCCOc1ccccc1,inactive,
CC1(c2ccc(Oc3ccccc3)cc2)OC(=O)N(Nc2ccccc2)C1=O (stereo not drawn),inactive,
CC(C)(C)C(O)C(Oc1ccc(Cl)cc1)n1cncn1 (stereo not drawn),inactive,
O=S1OCC2C(CO1)C1(Cl)C(Cl)=C(Cl)C2(Cl)C1(Cl)Cl (stereo not drawn),inactive,
CC(C)OC(=O)Nc1cccc(Cl)c1,inactive,
COP(=S)(OC)Oc1ccc([N+](=O)[O-])cc1,inactive,
O=C(O)C(F)(F)C(F)(F)C(F)(F)C(F)(F)C(F)(F)C(F)(F)C(F)(F)F,inactive,
Cc1[nH]c(=O)n(C(C)(C)C)c(=O)c1Cl,inactive,
O=[N+]([O-])c1c(Cl)c(Cl)c(Cl)c(Cl)c1Cl,inactive,
CCCN(CCOc1c(Cl)cc(Cl)cc1Cl)C(=O)n1ccnc1,inactive,
O=S(=O)(O)C(F)(F)C(F)(F)C(F)(F)C(F)(F)C(F)(F)C(F)(F)C(F)(F)C(F)(F)F,inactive,104 µM (active) and 9.71 µM (active) and 107 µM (active)
Oc1cc(Cl)ccc1Oc1ccc(Cl)cc1Cl,inactive,24.4 µM (active) and 34.3 µM (active)
CCC(C)(NC(=O)c1cc(Cl)c(C)c(Cl)c1)C(=O)CCl (stereo not drawn),inactive,
CNC(=O)Oc1ccccc1OC(C)C,inactive,
CNC(=O)CSP(=S)(OC)OC,inactive,
O=C1c2ccccc2C(=O)N1SC(Cl)(Cl)Cl,inactive,
ClC1C(Cl)C(Cl)C(Cl)C(Cl)C1Cl (stereo not drawn),inactive,
[2H]C1([2H])[n+]2ccccc2-c2cccc[n+]2C1([2H])[2H],inactive,
COC(=O)c1ccccc1CS(=O)(=O)NC(=O)Nc1nc(OC)cc(OC)n1,inactive,
CC[C@H](C)[C@H]1O[C@]2(C=C[C@@H]1C)C[C@@H]1C[C@@H](C/C=C(\C)[C@@H](O[C@H]3C[C@H](OC)[C@@H](O[C@H]4C[C@H](OC)[C@@H](O)[C@H](C)O4)[C@H](C)O3)[C@@H](C)/C=C/C=C3\CO[C@@H]4[C@H](O)C(C)=C[C@@H](C(=O)O1)[C@]34O)O2 (tested in a mixture with another compound),inactive,
CNC(=O)Oc1cccc(N=CN(C)C)c1,,107 µM (active)
Clc1ccccc1-c1nnc(-c2ccccc2Cl)nn1,,46.4 µM (active)
Cc1cc(C)nc(NC(=O)NS(=O)(=O)c2ccccc2C(=O)OC2COC2)n1,inactive,
O=C(O)COc1ccc(Cl)cc1Cl,inactive,
COC(=O)c1ccccc1S(=O)(=O)NC(=O)N(C)c1nc(C)nc(OC)n1,inactive,
Oc1ccc(Cl)cc1Cc1ccccc1,inactive,112 µM (active) and 122 µM (active) and 34.5 µM (active)

# Test: APR_HepG2_MitoMembPot_72hr: Apredica 72-hour HepG2 Assay for Mitochondrial Membrane Potential (AID 2282917)
# Details: imaging, actives raise or lower the signal
# Procedure, shortened: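 Membrane potential read by MitoTracker Red CMXRos (250 nM, 30 min, pre-fixation) fluorescence imaging of HepG2 after 72 hr exposure. Ten concentrations, 0.39–200 uM, duplicate wells, 0.5% DMSO; fitted in both directions against DMSO baseline.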
Structure (SMILES),outcome,AC50
OCCOc1ccccc1,inactive,
CC1(c2ccc(Oc3ccccc3)cc2)OC(=O)N(Nc2ccccc2)C1=O (stereo not drawn),inactive,
CC(C)(C)C(O)C(Oc1ccc(Cl)cc1)n1cncn1 (stereo not drawn),inactive,37.4 µM (active)
O=S1OCC2C(CO1)C1(Cl)C(Cl)=C(Cl)C2(Cl)C1(Cl)Cl (stereo not drawn),inactive,
CC(C)OC(=O)Nc1cccc(Cl)c1,inactive,
COP(=S)(OC)Oc1ccc([N+](=O)[O-])cc1,inactive,
O=C(O)C(F)(F)C(F)(F)C(F)(F)C(F)(F)C(F)(F)C(F)(F)C(F)(F)F,,116 µM (active) and 111 µM (active)
Cc1[nH]c(=O)n(C(C)(C)C)c(=O)c1Cl,inactive,
O=[N+]([O-])c1c(Cl)c(Cl)c(Cl)c(Cl)c1Cl,inactive,
CCCN(CCOc1c(Cl)cc(Cl)cc1Cl)C(=O)n1ccnc1,inactive,
O=S(=O)(O)C(F)(F)C(F)(F)C(F)(F)C(F)(F)C(F)(F)C(F)(F)C(F)(F)C(F)(F)F,inactive,
Oc1cc(Cl)ccc1Oc1ccc(Cl)cc1Cl,inactive,35 µM (active)
CCC(C)(NC(=O)c1cc(Cl)c(C)c(Cl)c1)C(=O)CCl (stereo not drawn),inactive,
CNC(=O)Oc1ccccc1OC(C)C,inactive,
CNC(=O)CSP(=S)(OC)OC,inactive,
O=C1c2ccccc2C(=O)N1SC(Cl)(Cl)Cl,,10.4 µM (active)
ClC1C(Cl)C(Cl)C(Cl)C(Cl)C1Cl (stereo not drawn),inactive,
[2H]C1([2H])[n+]2ccccc2-c2cccc[n+]2C1([2H])[2H],inactive,
COC(=O)c1ccccc1CS(=O)(=O)NC(=O)Nc1nc(OC)cc(OC)n1,inactive,
CC[C@H](C)[C@H]1O[C@]2(C=C[C@@H]1C)C[C@@H]1C[C@@H](C/C=C(\C)[C@@H](O[C@H]3C[C@H](OC)[C@@H](O[C@H]4C[C@H](OC)[C@@H](O)[C@H](C)O4)[C@H](C)O3)[C@@H](C)/C=C/C=C3\CO[C@@H]4[C@H](O)C(C)=C[C@@H](C(=O)O1)[C@]34O)O2 (tested in a mixture with another compound),inactive,
CNC(=O)Oc1cccc(N=CN(C)C)c1,inactive,
Clc1ccccc1-c1nnc(-c2ccccc2Cl)nn1,inactive,
Cc1cc(C)nc(NC(=O)NS(=O)(=O)c2ccccc2C(=O)OC2COC2)n1,inactive,
O=C(O)COc1ccc(Cl)cc1Cl,inactive,
COC(=O)c1ccccc1S(=O)(=O)NC(=O)N(C)c1nc(C)nc(OC)n1,inactive,
Oc1ccc(Cl)cc1Cc1ccccc1,inactive,116 µM (active) and 35.4 µM (active) and 66.2 µM (active)
